According to PubChem BioAssay (NCI):
Compounds without any hit were thinned out: in the full panel of roughly 83,000, 20% have a hit.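 Note: values are percent growth. 100 is the growth of untreated cells, values between 100 and 0 indicate rising inhibition; between -100 and 0 indicates cell death.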 Values without a mark were called inactive. Active and inactive are the calls of the source. The calls were made as follows: active = growth percent below 10; inactive = the rest.

Test system: KM12 colon
Assay: NCI-60 one-dose screen, 48 h (100 = growth as untreated, 0 = no growth, -100 = all killed)
Settings: 10 µM unless noted

Compound | growth
CC1=C(C#N)C2=NNCC(c3ccccc3)=NN2C(c2ccccc2)=C1 | 107%
O=C(O)c1ccc(-c2ccc(/C=N/NC(=O)c3[nH]c4ccc(Br)cc4c3-c3ccccc3)s2)cc1 | -14.8% (active)
N#Cc1c(-c2ccc(Cl)cc2)nc2n[nH]c(-c3ccc(Cl)cc3)c2c1-c1cccs1 | 42%
COc1c(F)ccc(C(=O)Nc2ccc3nc(NC(=O)C4CCCN(S(=O)(=O)c5cccc(Br)c5)C4)sc3c2)c1F (centres undefined) | 78.7%
O=c1[nH]c2ccc(Cl)cc2cc1CSc1nccc(-c2ccc(Cl)cc2)n1 | 69.7%
O=C(O)c1cccc(-c2ccc(/C=N/NC(=O)c3[nH]c4ccc(Br)cc4c3-c3ccccc3)s2)c1 | 21.6%
O=c1[nH]c(=O)c2c(-c3cc4ccccc4oc3=O)ccnc2[nH]1 | 95.4%
N#Cc1c(-c2ccc(Br)cc2)nc2n[nH]c(-c3ccc(Br)cc3)c2c1-c1ccc(C(F)(F)F)cc1 | 10.9%
COc1cccc(/C=C/c2nc3ccccc3c(=O)n2CC(=O)Nc2ccc(Cl)cc2)c1 | 77.8%
CSc1ccc(C(=O)Nc2ccc3nn(/C(C#N)=C/c4ccccn4)nc3c2)cc1 | -43.6% (active)
O=C(/C=C/c1ccc(-c2ccccc2)cc1)c1nc2ccccc2n1Cc1ccc(Br)cc1 | 74.3%
COc1ccc2c(c1)c(/C=N/Nc1ccc3ccccc3n1)cn2C | -66.5% (active)
COc1c(F)ccc(C(=O)Nc2ccc3nc(NC(=O)C4CCCN(S(=O)(=O)c5ccc(Br)c(F)c5)C4)sc3c2)c1F (centres undefined) | 79.2%
N#Cc1c(-c2cccc(Cl)c2Cl)cc(-c2ccc3ccccc3c2)[nH]c1=O | 98.4%
Nc1cc2ccccc2c(=O)n1NC(=O)c1ccc(I)cc1 | 103%
CCN(CC)c1ccnc(CNCCSC(c2ccccc2)(c2ccccc2)c2ccc(OC)cc2)c1 | -49.8% (active)
N#Cc1c(-c2ccccc2Cl)cc(-c2c[nH]c3ccccc23)[nH]c1=O | 71%

Compound | growth
N#Cc1ccc(/C=N/NC(=O)c2[nH]c3ccc(Br)cc3c2-c2ccccc2)o1 | 6.36% (active)
Cc1nc(Nc2ncc(C(=O)Nc3c(C)cccc3Cl)s2)cc(N2CCN(CCCNC(=O)COc3ccc(C4CCC(=O)NC4=O)cc3)CC2)n1 (centres undefined) | 82%
Cc1cc(=O)oc2cc(OCCCOc3ccc(/C=C/C(=O)Nc4ccccc4N)cc3)ccc12 | 12.6%
COc1c(F)ccc(C(=O)Nc2ccc3nc(NC(=O)C4CCCN(S(=O)(=O)c5ccc(C(F)(F)F)cc5)C4)sc3c2)c1F (centres undefined) | 75.2%
Cc1sc2c(c1C)C(c1ccc(Cl)cc1)=N[C@@H](CC(=O)NCCCCCNC(=O)COc1ccc(C3CCC(=O)NC3=O)cc1)c1nnc(C)n1-2 (some centres undefined) | 13.9%
COc1ccc(C(=O)/C=C/c2ccc(OCc3ccc(F)cc3)c(OC)c2)cc1OC | 14%
CCOC(=O)C1=C(N)N(c2ccccc2)C2=C(C(=O)CC(C)(C)C2)C1c1ccc(Cl)cc1Cl (centres undefined) | 18.7%
CCCCSc1nc(Nc2ccc(S(N)(=O)=O)cc2)c(C#N)c(-c2ccc(Cl)cc2)n1 | 74.7%
CC(C)CCNC(=O)N/C(N)=N/c1nc2ccccc2s1 | 62.7%
CN(C)c1nc(NCCNS(=O)(=O)c2ccc(C3=Nc4c(N)nc(N)nc4NC(c4ccc(F)cc4)C3)cc2)nc(Nc2ccc(F)cc2)n1 (centres undefined) | 24.5%
COc1ccc2cc([C@H](C)C(=O)N/N=C/c3ccc(Br)cc3)ccc2c1 | 105%
Cn1cc(-c2cc3nc(-c4cn(C)c5ncccc45)cc(N)n3n2)c2ccccc21 | 36.2%
COc1ccc(-c2cc(C(=O)NCc3ccccc3)nn2-c2ccc(S(C)(=O)=O)cc2)cc1OC | 102%
COc1ccc(-c2ccc(SCC(=O)Nc3ccc(S(N)(=O)=O)cc3Br)nn2)cc1 | 88.7%
C#CCOc1cc(N(CC)CC)ccc1C(C(=O)NC(C)(C)C)N(C(=O)C1CCc2cc(F)ccc2O1)c1cc(C)cc(C)c1 (centres undefined) | 25.9%
N#Cc1c(-c2ccc(Br)cc2)nc2n[nH]c(-c3ccc(Br)cc3)c2c1-c1ccc(F)cc1 | 105%
CSc1ccc(NC(=O)c2ccc3nn(/C(C#N)=C/c4ccccn4)nc3c2)cc1 | -68% (active)
